# Results reported in PubChem BioAssay (NCI).
# The panel holds about 83,000 compounds, 20% with a hit somewhere; the sample as a whole holds those more often.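 How to read the values: 0–100, growth inhibition (40 = 60% inhibited); 0, no net growth; -100 to 0, cell death (-40 = 40% of starting cells died; -100 = all dead).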 Unmarked numbers belong to inactive results. Active and inactive are the calls of the source. The calls were made as follows: active = growth percent below 10; inactive = the rest.
# Tested on: MDA-MB-468 breast
# Test: NCI-60 one-dose screen, 48 h (100 = growth as untreated, 0 = no growth, -100 = all killed)
# Settings: 10 µM unless noted
row,SMILES,growth
1,CCOC(=O)CCC(NC(=O)c1ccc(N)cc1)C(=O)OCC (centres undefined),102%
2,CCCCCC[n+]1ccc(SCC(=O)n2ccc3ccccc32)c2ccccc21,4.72% (active)
3,Fc1cccc(CNc2c3ccccc3nc3ccccc23)c1,0.607% (active)
4,COc1ccc(-c2nnc3n(C)c(=O)c4ccccc4n23)cc1N,-6.61% (active)
5,CN1CCc2c(c3ccccc3c3ccccc23)C1,30.7%
6,CCCCC1COc2cccc3c2N1C=C/C3=C\C(=O)n1ccc2ccccc21 (centres undefined),12.3%
7,CC[C@H](C)[C@H]1NC(=O)[C@@H](N[C@](C)(O)[C@@H](N)CC(C)C)[C@@H](C)OC(=O)[C@H](Cc2ccc(OC)cc2)N(C)C(=O)[C@@H]2CCCN2C(=O)[C@H](CC(C)C)NC(=O)[C@@H](C)C(=O)[C@H](C(C)C)OC(=O)C[C@@H]1O,-31.2% (active)
8,CCCCCCCCCCCCCCNc1nc(CO)ncc1-c1ccc(C(F)(F)F)cc1,98.1%
9,O=C(NC1CCN(Cc2ccccc2)CC1)c1cc(-c2cccnc2)nc2ccc(Cl)cc12,54.7%
10,O=C1CCN(Cc2ccccc2)C(=S)N1,110%
11,C=C(C)[C@@H]1CC[C@]2(C(=O)N3CCOCC3)CC[C@]3(C)[C@H](CC[C@@H]4[C@@]5(C)C/C(=C/c6ccncc6)C(=O)C(C)(C)[C@@H]5CC[C@]43C)[C@@H]12,21.4%
12,O=C(O)c1ccc(N=CC(=O)c2ccc(-c3ccccc3)cc2)cc1,83.5%
13,O=C(COc1ccccc1)N1N=C(c2ccc(Cl)cc2)CC1c1c[nH]c2ccccc12 (centres undefined),85.7%
14,Cn1cc(-c2cnc3ccc(NC(=O)Nc4ccc(F)c(Br)c4)cc3n2)cn1,-6.86% (active)
15,Brc1ccc(-c2cc(-c3ccc4c(c3)OC=CO4)n[nH]2)s1,-13.5% (active)
16,CSc1nc(N)c(N)c(N)n1,114%
17,CC(O)c1ncc(/C=C2\SC(=S)N(Cc3ccccc3)C2=O)s1 (centres undefined),65.6%
18,O=C(O)c1cccc2oc(-c3ccccc3O)nc12,35.2%
19,COc1c(Cl)cc(Cl)c2ccc(C=C3C(=O)N(C)C(=O)N(C)C3=O)nc12,107%
20,Cc1[nH]c(C(=O)Nc2ccccc2OCc2cccc(C(=O)NCCN)c2)cc1Cl,34.3%

row,SMILES,growth
1,C=C1C(=O)O[C@H]2[C@H]1CC/C(COC(=O)N1CCC[C@H]1C(=O)Nc1ccc(OC)c(C(N)=O)c1O)=C\CC[C@@]1(C)O[C@@H]21,-4.47% (active)
2,Nc1nc(N)c2cc(NCc3ccc(Cl)c(Cl)c3)ccc2n1,-84.7% (active)
3,COc1ccc2c(c1)/C(=N/c1n[nH]c(=S)s1)C(=O)N2,17.1%
4,COc1ccc(-c2cnnc3c(-c4cccc(C(F)(F)F)c4)cnn23)cc1,77.6%
5,CC/C(=N\N=C(/CC)c1ccc(Br)cc1)c1ccc(Br)cc1,110%
6,CCCCCCNC(=O)Oc1ccc(/C(=C(/C)Cc2ccc(OC)cc2)c2ccc(OCCCN(C)C)cc2)cc1,-17.3% (active)
7,CNc1nc(NC)c2cn[nH]c2n1,94.8%
8,Fc1ccc(-c2nnc(-c3c(-c4ccc(F)cc4)nc4ncccn34)o2)cc1,88.7%
9,O=C(NNC(=O)c1nc2cc(F)ccc2n2cccc12)c1cnccn1,22.2%
10,Clc1nc(Cl)c2ncn(-c3ccccc3)c2n1,3.71% (active)
11,Cc1ccc(C2=NNC(c3sc(Cl)nc3Cl)C2)cc1 (centres undefined),93.5%
12,c1ccc(Nc2nc(-c3ccccn3)cs2)nc1,-14.6% (active)
13,CCCCCCCCCCCCCCCCCCOc1ccccc1N,101%
14,Cc1ccc(O)c(C(=O)O)c1,106%
15,C=CCN1C(=O)c2cccc3c(N4CCOCC4)ccc(c23)C1=O,-40% (active)
16,COC1=C(Br)C(=O)C(OC)=C(Br)C1=O,89.2%
17,Fc1cc(C(F)(F)F)ccc1-c1cncnc1NC1CCCCCC1,82.4%
18,COC(=O)c1ccc2c(c1)NC(=O)[C@@H]1CCCN21,109%
19,NS(=O)(=O)c1ccc(Nc2nc(SCc3ccccc3)nc3ccccc23)cc1,65.4%
